In PubChem BioAssay (EPA / NIEHS) one finds outcome and AC50 data, which are given here for 3 compounds.

The source made the active and inactive calls. Rule for the calls: active = hit-call score of the fitted dose curve at least 0.9, where 1 is the maximum; inactive = score below 0.9.

Holding throughout (conditions): mRNA level, 48 h; actives raise or lower the signal
Read-out in assay [1]: Apoptosis regulator Bcl-2 (Homo sapiens) (UniProt P10415)
As to the kind of experiment: LTEA_HepaRG_BCL2: Life Technologies and Expression Analysis (LTEA) Assay for Bcl-2 gene using HepaRG (AID 2283475).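 Note: BCL2 transcript by TaqMan qRT-PCR normalised to ACTB GAPDH and POLR2A.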 In a few lines: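 Each chemical was tested in duplicate on HepaRG cultures held in serum-free induction medium for 48 h, highest concentration 100 uM with half-log dilutions. Transcript levels came from multiplexed qRT-PCR, normalised to housekeeping genes; activity was scored in either direction relative to DMSO.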

Read-out in assay [2]: Bcl-2 (BID) gene, BID (gene 637)
Nature of the assay: LTEA_HepaRG_BID: Life Technologies and Expression Analysis (LTEA) Assay for Bcl-2 (BID) gene using HepaRG (AID 2283476). In a few lines: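 Assay used HepaRG hepatic cells treated 48 h in serum-free medium with half-log dilutions from 100 uM. Endpoint: BID mRNA, qRT-PCR, normalized to ACTB/GAPDH/POLR2A.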

Read-out in the next assay: Caspase-3 (Homo sapiens) (UniProt P42574)
Nature of the assay: LTEA_HepaRG_CASP3: Life Technologies and Expression Analysis (LTEA) Assay for cysteine-aspartic acid protease (CASP3) using HepaRG (AID 2283477). In a few lines:
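Differentiated HepaRG cells, plated 48 h, were treated in duplicate in serum-free induction medium for 48 h with eight half-log concentrations up to 100 uM in 0.5% DMSO. CASP3 mRNA measured by qRT-PCR, normalized to ACTB, GAPDH, POLR2A.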

Read-out in assay [3]: Cytochrome P450 (CYP24A1), CYP24A1 (gene 1591)
Nature of the assay: LTEA_HepaRG_CYP24A1: Life Technologies and Expression Analysis (LTEA) Assay for Cytochrome P450 (CYP24A1) using HepaRG (AID 2283478). In a few lines:
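HepaRG cells plated 48 h, then exposed in duplicate in serum-free induction medium for 48 h to 8-point half-log series from 100 uM in 0.5% DMSO. CYP24A1 mRNA by Fluidigm qRT-PCR, normalized to ACTB, GAPDH, POLR2A; bidirectional fit versus DMSO.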

Read-out in assay [4]: Cytochrome P450 (CYP1A2), CYP1A2 (gene 1544)
Nature of the assay: LTEA_HepaRG_CYP1A2: Life Technologies and Expression Analysis (LTEA) Assay for Cytochrome P450 (CYP1A2) using HepaRG (AID 2283479). In a few lines: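 Differentiated human HepaRG cells in serum-free induction medium exposed 48 hours in duplicate to 8 half-log concentrations from 100 uM, 0.5% DMSO. CYP1A2 mRNA quantified by qRT-PCR, normalized to ACTB, GAPDH and POLR2A; bidirectional fitting versus DMSO.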

Read-out in assay [5]: cysteine-aspartic acid protease (CASP8), CASP8 (gene 841)
As to the kind of experiment: LTEA_HepaRG_CASP8: Life Technologies and Expression Analysis (LTEA) Assay for cysteine-aspartic acid protease (CASP8) using HepaRG (AID 2283480). In a few lines:
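Concentration-response in duplicate up to 100 uM (half-log steps, 0.5% DMSO) on differentiated HepaRG cultures for 48 h. Expression change of CASP8 mRNA is determined by TaqMan qRT-PCR with housekeeping-gene normalization.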

Read-out in assay [6]: Cytochrome P450 2C19 (Homo sapiens) (UniProt P33261)
Nature of the assay: LTEA_HepaRG_CYP2C19: Life Technologies and Expression Analysis (LTEA) Assay for CYP2C19 using HepaRG (AID 2283482). In a few lines:
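Differentiated HepaRG cells in serum-free induction medium exposed 48 h in duplicate, 8 concentrations from 100 uM by half-log steps in 0.5% DMSO. CYP2C19 mRNA measured by TaqMan qRT-PCR, normalized to ACTB, GAPDH, POLR2A. Bidirectional fit versus DMSO.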

Read-out in the next assay: CYP2C8 (gene 1558)
As to the kind of experiment: LTEA_HepaRG_CYP2C8: Life Technologies and Expression Analysis (LTEA) Assay for CYP2C8 using HepaRG (AID 2283483). In a few lines:
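This is a transcriptional endpoint in HepaRG cultures: 48 h exposure, highest concentration 100 uM. CYP2C8 mRNA is quantified by TaqMan qRT-PCR.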

Read-out in a further assay: CYP2C9 (gene 1559)
As to the kind of experiment: LTEA_HepaRG_CYP2C9: Life Technologies and Expression Analysis (LTEA) Assay for CYP2C9 using HepaRG (AID 2283484). In a few lines: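 Eight-point concentration-response (highest 100 uM, half-log dilutions) in HepaRG cells for 48 h; CYP2C9 expression by qRT-PCR normalized to ACTB, GAPDH, POLR2A. Bidirectional fit, DMSO baseline.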

Read-out in another assay: CYP2E1 (gene 1571)
Nature of the assay: LTEA_HepaRG_CYP2E1: Life Technologies and Expression Analysis (LTEA) Assay for CYP2E1 using HepaRG (AID 2283485). In a few lines:
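Assay uses 48 h exposure of HepaRG hepatic cells, eight concentrations to 100 uM. Expression of CYP2E1 is quantified by TaqMan qRT-PCR with ACTB, GAPDH and POLR2A normalization; curves fitted in both directions relative to vehicle.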

Read-out in assay [7]: Cytochrome P450 3A4 (Homo sapiens) (UniProt P08684)
Nature of the assay: LTEA_HepaRG_CYP3A4: Life Technologies and Expression Analysis (LTEA) Assay for CYP3A4 using HepaRG (AID 2283487). In a few lines: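 In a human hepatic line (HepaRG), duplicate wells were treated 48 h with up to 100 uM chemical in half-log dilutions. Endpoint: CYP3A4 mRNA induction or loss relative to 0.5% DMSO vehicle, by qRT-PCR.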

Read-out in assay [8]: DNA damage-inducible transcript 3 (DDIT3), DDIT3 (gene 1649)
As to the kind of experiment: LTEA_HepaRG_DDIT3: Life Technologies and Expression Analysis (LTEA) Assay for DNA damage-inducible transcript 3 (DDIT3) using HepaRG (AID 2283488). In a few lines:
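Eight-point concentration-response (100 uM highest, half-log dilutions) in HepaRG, 48 h, duplicate wells. Endpoint: qRT-PCR mRNA, normalized (ACTB, GAPDH, POLR2A), bidirectional fitting with DMSO as baseline.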

Read-out in assay [9]: Pro-epidermal growth factor (Homo sapiens) (UniProt P01133)
Nature of the assay: LTEA_HepaRG_EGF: Life Technologies and Expression Analysis (LTEA) Assay for Epidermal growth factor (EGF) using HepaRG (AID 2283489). In a few lines:
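HepaRG cells (~100,000/well, 48 h pre-culture) exposed in duplicate for 48 h in serum-free induction medium to 8 half-log concentrations up to 100 uM in 0.5% DMSO. EGF mRNA by qRT-PCR, normalized to ACTB/GAPDH/POLR2A; bidirectional fit versus DMSO.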

Read-out in assay [10]: Early growth response protein 1 (EGR1) transcription factor, EGR1 (gene 1958)
As to the kind of experiment: LTEA_HepaRG_EGR1: Life Technologies and Expression Analysis (LTEA) Assay for Early growth response protein 1 (EGR1) transcription factor using HepaRG (AID 2283490). In a few lines:
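EGR1 expression change in human HepaRG after 48 h chemical exposure, assessed by housekeeping-normalized qRT-PCR; concentration-response up to 100 uM, fitted in both directions against DMSO controls.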

Read-out in assay [11]: Ezrin (EZR), EZR (gene 7430)
Nature of the assay: LTEA_HepaRG_EZR: Life Technologies and Expression Analysis (LTEA) Assay for Ezrin (EZR) using HepaRG (AID 2283491). In a few lines: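 Gain or loss of EZR mRNA is scored relative to 0.5% DMSO in human HepaRG cultures treated 48 h with test chemicals in duplicate, eight half-log concentrations from 100 uM.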

Read-out in another assay: CYP3A5 (gene 1577)
Nature of the assay: LTEA_HepaRG_CYP3A5: Life Technologies and Expression Analysis (LTEA) Assay for CYP3A5 using HepaRG (AID 2283493). In a few lines: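 Readout was CYP3A5 mRNA by qRT-PCR. HepaRG cultures were exposed for 48 h in serum-free induction medium to chemicals at up to 100 uM, and responses were fitted in both directions relative to DMSO vehicle.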

Read-out in assay [12]: Fatty Acid-Binding Protein 1 (FABP1), FABP1 (gene 2168)
Nature of the assay: LTEA_HepaRG_FABP1: Life Technologies and Expression Analysis (LTEA) Assay for Fatty Acid-Binding Protein 1 (FABP1) using HepaRG (AID 2283494). In a few lines: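 Values reflect bidirectional concentration-response fitting of FABP1 mRNA change against 0.5% DMSO controls. Human HepaRG cultures received eight half-log doses (top 100 uM) for 48 h; expression quantified by TaqMan qRT-PCR with housekeeping-gene normalization.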

Read-out in assay [13]: Cytochrome P450 4A22 (Homo sapiens) (UniProt Q5TCH4)
Nature of the assay: LTEA_HepaRG_CYP4A22: Life Technologies and Expression Analysis (LTEA) Assay for Cytochrome P450 4A22 (CYP4A22) using HepaRG (AID 2283495). In a few lines:
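Differentiated HepaRG cells in serum-free induction medium exposed 48 h in duplicate to eight half-log concentrations up to 100 uM in 0.5% DMSO. CYP4A22 mRNA quantified by TaqMan qRT-PCR, normalized to ACTB, GAPDH and POLR2A; bidirectional fit versus DMSO.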

Read-out in assay [14]: Cytochrome P450 7A1 (Homo sapiens) (UniProt P22680)
As to the kind of experiment: LTEA_HepaRG_CYP7A1: Life Technologies and Expression Analysis (LTEA) Assay for Cytochrome P450 7A1 (CYP7A1) using HepaRG (AID 2283496). In a few lines:
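Using 0.5% DMSO as vehicle and baseline, chemicals were tested in duplicate over an 8-point range from 100 uM on HepaRG cells for 48 h; qRT-PCR signals were normalised to ACTB, GAPDH and POLR2A.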

Read-out in assay [15]: Glutathione S-Transferase (GSTA2), GSTA2 (gene 2939)
Nature of the assay: LTEA_HepaRG_GSTA2: Life Technologies and Expression Analysis (LTEA) Assay for Glutathione S-Transferase (GSTA2) using HepaRG (AID 2283497). In a few lines: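 Oxidative-stress marker GSTA2 is quantified by TaqMan qRT-PCR in HepaRG cultures treated 48 h across an eight-point range to 100 uM. Expression is normalized to endogenous controls and compared with 0.5% DMSO vehicle.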

Cytochrome P450 2C19 (Homo sapiens), sequence (P33261 whole entry, looked up): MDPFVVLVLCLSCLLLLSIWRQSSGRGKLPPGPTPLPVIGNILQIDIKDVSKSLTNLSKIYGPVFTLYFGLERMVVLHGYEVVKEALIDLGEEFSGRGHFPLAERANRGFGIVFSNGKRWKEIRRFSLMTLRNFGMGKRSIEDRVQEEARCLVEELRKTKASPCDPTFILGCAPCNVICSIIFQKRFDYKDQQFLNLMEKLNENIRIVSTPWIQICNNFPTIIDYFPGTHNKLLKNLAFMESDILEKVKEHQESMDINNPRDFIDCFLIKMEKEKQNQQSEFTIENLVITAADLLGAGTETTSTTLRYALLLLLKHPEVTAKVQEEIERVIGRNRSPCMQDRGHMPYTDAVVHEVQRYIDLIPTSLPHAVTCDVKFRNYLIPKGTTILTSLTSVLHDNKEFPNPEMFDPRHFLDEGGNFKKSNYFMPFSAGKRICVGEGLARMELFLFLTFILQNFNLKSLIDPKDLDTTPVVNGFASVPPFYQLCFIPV
Caspase-3 (Homo sapiens), sequence (P42574 whole entry, looked up): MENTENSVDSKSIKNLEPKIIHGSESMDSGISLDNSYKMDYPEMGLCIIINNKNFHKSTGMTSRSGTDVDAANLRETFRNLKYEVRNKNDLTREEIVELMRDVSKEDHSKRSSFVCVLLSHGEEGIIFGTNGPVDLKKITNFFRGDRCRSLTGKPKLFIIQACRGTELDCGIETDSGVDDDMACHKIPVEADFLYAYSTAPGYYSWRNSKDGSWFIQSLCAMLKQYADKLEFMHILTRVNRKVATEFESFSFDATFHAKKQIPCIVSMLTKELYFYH
Cytochrome P450 3A4 (Homo sapiens), sequence (P08684 whole entry, looked up): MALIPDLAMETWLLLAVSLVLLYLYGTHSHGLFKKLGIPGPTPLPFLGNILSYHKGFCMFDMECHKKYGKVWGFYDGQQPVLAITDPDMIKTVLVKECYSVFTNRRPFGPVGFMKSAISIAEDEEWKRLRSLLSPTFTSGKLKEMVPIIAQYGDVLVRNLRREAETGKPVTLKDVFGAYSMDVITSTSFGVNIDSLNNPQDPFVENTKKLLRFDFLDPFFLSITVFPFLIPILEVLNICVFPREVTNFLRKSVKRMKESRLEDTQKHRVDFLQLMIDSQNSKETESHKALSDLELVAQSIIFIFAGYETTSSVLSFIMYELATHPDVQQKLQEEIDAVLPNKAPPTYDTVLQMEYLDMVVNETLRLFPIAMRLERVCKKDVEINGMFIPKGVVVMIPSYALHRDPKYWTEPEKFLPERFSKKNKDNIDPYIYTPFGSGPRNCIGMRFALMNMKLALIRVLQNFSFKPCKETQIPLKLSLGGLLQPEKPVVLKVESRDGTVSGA
Apoptosis regulator Bcl-2 (Homo sapiens), sequence (P10415 whole entry, looked up): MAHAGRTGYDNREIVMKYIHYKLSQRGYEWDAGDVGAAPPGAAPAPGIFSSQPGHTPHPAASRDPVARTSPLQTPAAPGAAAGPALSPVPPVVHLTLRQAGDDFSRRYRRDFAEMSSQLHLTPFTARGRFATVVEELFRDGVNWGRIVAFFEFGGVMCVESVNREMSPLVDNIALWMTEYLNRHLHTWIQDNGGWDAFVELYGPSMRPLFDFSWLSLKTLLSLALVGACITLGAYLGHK

Turning to `CCCCC=O`, the result (in [1]; in assay [2]; with Caspase-3 (Homo sapiens); in [3]; in [4]; in [5]) was inactive. Besides, the outcome (in assay [6]; with CYP2C8 (gene 1558); with CYP2C9 (gene 1559); with CYP2E1 (gene 1571); in [7]; in assay [8]) was inactive. The result (in assay [9]; in assay [10]; in assay [11]; with CYP3A5 (gene 1577); in assay [12]; in assay [13]) was inactive. In addition, the result in [14] and in assay [15] was inactive.
`CCCCC(CC)C(=O)O` (centres undefined): the call (in assay [1]; in assay [2]; with Caspase-3 (Homo sapiens); in [3]; in assay [4]; in assay [5]) was inactive. The call (in [6]; with CYP2C8 (gene 1558); in the assay with CYP2C9 (gene 1559); in the assay with CYP2E1 (gene 1571); in [7]; in assay [8]) was inactive. Moreover, the result (in assay [9]; in assay [10]; in [11]; in the assay with CYP3A5 (gene 1577); in assay [12]; in assay [13]) was inactive. For the same compound, the compound was classed as inactive in assay [14] and in [15].
For the compound `CN(Cc1cnc2nc(N)nc(N)c2n1)c1ccc(C(=O)N[C@@H](CCC(=O)O)C(=O)O)cc1`, the outcome (in assay [1]; in [2]; with Caspase-3 (Homo sapiens); in assay [3]; in assay [5]; in assay [6]) was inactive. Besides, the compound was called inactive (in the assay with CYP2C8 (gene 1558); in [7]; in assay [8]; in assay [9]; in assay [11]; in assay [13]). Besides, the AC50 in assay [4] is 0.0974 µM (active); in the assay with CYP2E1 (gene 1571) it was 0.222 µM (active); in [10], 0.121 µM (active); with CYP3A5 (gene 1577) it was 0.0985 µM (active); in assay [12], 0.322 µM (active); in assay [14] it was 0.233 µM (active). Also, the AC50 in assay [15] is 0.264 µM (active).

As a reminder, the AC50 is the concentration at which the activity in the assay is half-maximal.
